# Source: PubChem BioAssay (Tox21)
# Unmarked numbers belong to inactive results. The call rests on the fitted dose curve.
# Target: Muscarinic acetylcholine receptor M1 (Homo sapiens) (UniProt P11229)
# Assay: Cholinergic receptor muscarinic 1 (CHRM1) small molecule agonists, cell-based qHTS assay (AID 1963589); further: nearly all actives have a fitted effect of over 35% in size
# Conditions: CHRM1-CHO cells, agonist mode, calcium flux fluorescence; series mostly up to 76.8 µM; activation: at the top concentration
# Text: National Center for Advancing Translational Sciences [NCATS]
# Division of Preclinical Innovation [DPI]
# U.S. Environmental Protection Agency [EPA]
# National Institutes of Environmental Health Sciences [NIEHS]
# National Toxicology Program [NTP]
# U.S. Food and Drug Administration [FDA]
# The CHRM1 is a muscarinic receptor. This receptor plays a crucial role in learning and memory processes and has long been identified as a promising therapeutic target for the improvement of cognitive decline in Alzheimer's disease (AD). The CHRM1-CHO cell line stably expressing human muscarinic acetylcholine receptor M1 (CHRM1) can be used for screening agonists and antagonists of interactions between CHRM1 and its ligands. The CHRM1-CHO Calcium Flux Assay is a homogeneous fluorescence-based assay for detecting the intracellular calcium level using FDSS kinetic plate reader system.
# CHRM1-CHO cells were dispensed at 1000 cells/3uL/well in 1536-well black-clear bottom plates using a Multidrop Dispenser. After the assay plates were incubated at a 37 C/5% CO2 incubator for 18 h, 3 uL of Dye Loading Buffer was transferred to the assay plate by a Flying Reagent Dispenser. The assay plates were incubated at 37 C for 1h. For agonist mode, 23 nL of compounds dissolved in DMSO, positive controls or DMSO only was transferred to the assay plate by a pin tool. […] Each test compound was measured at 15 concentrations in three independent runs.
# On the % scale 0 is the no-effect control and ±100 the full control effect.
# Muscarinic acetylcholine receptor M1 (Homo sapiens), sequence (P11229 whole entry, looked up): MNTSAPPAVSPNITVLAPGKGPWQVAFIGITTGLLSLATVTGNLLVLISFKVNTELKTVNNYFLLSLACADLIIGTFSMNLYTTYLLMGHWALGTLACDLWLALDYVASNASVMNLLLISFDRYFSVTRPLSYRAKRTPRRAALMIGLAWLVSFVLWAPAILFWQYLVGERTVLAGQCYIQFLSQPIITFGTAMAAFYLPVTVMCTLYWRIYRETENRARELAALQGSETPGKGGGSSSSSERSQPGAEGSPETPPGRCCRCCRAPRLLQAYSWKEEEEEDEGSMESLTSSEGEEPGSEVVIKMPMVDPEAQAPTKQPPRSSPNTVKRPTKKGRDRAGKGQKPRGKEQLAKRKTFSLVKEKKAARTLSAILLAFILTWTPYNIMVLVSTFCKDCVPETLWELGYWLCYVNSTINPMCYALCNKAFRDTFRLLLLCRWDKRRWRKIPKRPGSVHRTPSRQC
row,Compound,activation
1,CC1=CC(=O)CC(C)(C)C1(O)/C=C/C(C)=C\C(=O)O (stereo not given),0.744%
2,CCc1cccc(C)c1,0.432%
3,CC(=O)OC1CCCCC1C(C)(C)C (stereo not given),0.0972%
4,C=C1C(CCl)(CCl)C2(Cl)C(Cl)C(Cl)C1(Cl)C2(Cl)Cl (stereo not given),-0.299%
5,CC(=O)SC[C@@H](Cc1ccccc1)C(=O)NCC(=O)OCc1ccccc1,1.04% [at 35.3 µM]
6,CC(C)(C)C(=O)Oc1ccc(S(=O)(=O)Nc2ccccc2C(=O)NCC(=O)O)cc1,-0.0343% [at 35.3 µM]
7,CC(=O)c1cnccn1,0.458%
8,CC(C)(C)NCC(O)COc1cccc2c1CCC(=O)N2 (stereo not given),-0.231% [at 35.3 µM]
9,CO/N=C(\C(=O)N[C@@H]1C(=O)N2C(C(=O)O)=C(CSc3nc(=O)c(O)nn3C)CS[C@H]12)c1csc(N)n1,-0.114% [at 35.3 µM]
10,Cc1c(C)c2c(c(C)c1OC(=O)CCC(=O)OCCO)CC[C@@](C)(CCC[C@H](C)CCC[C@H](C)CCCC(C)C)O2,-0.0326% [at 35.3 µM]
11,Clc1cccnc1,0.0295%
12,CCOC(=O)COc1cc(-n2ncc(C(F)(F)F)c(C)c2=O)c(F)cc1Cl,-0.858%
13,CCOC(=O)C1=NOC(c2ccccc2)(c2ccccc2)C1,-0.142%
14,CN1CCCCC1CCN1c2ccccc2Sc2ccc(S(C)=O)cc21 (stereo not given),-0.309% [at 35.3 µM]
15,CCC(C)(C)C(=O)O,8.79%
16,ONc1ccccc1,1.03%
17,C=CC(=O)OCC1CCCO1 (stereo not given),0.038%
18,CN1CCN(C2Cc3ccccc3Sc3ccc(Cl)cc32)CC1 (stereo not given),1.34% [at 35.3 µM]
19,COCCOC(=O)C1=C(C)NC(C)=C(C(=O)OC/C=C/c2ccccc2)C1c1cccc([N+](=O)[O-])c1 (stereo not given),-0.399% [at 35.3 µM]
20,CNC(=O)N(c1ccccc1)c1ccccc1,0.59%

row,Compound,activation
1,CCOC(=O)OCC/C(SC(=O)OCC)=C(\C)N(C=O)Cc1cnc(C)nc1N,-0.18% [at 35.3 µM]
2,CC(C)C(=O)OCc1ccccc1,0.0094%
3,COCCCCCCCCOCCC[Si](C)(O[Si](C)(C)C)O[Si](C)(C)C,0.133%
4,C=COCCCCO,-0.642%
5,CCc1ccc(O)c(OC)c1,-0.327%
6,CN(C)CCN(C)CCN(C)C,-0.195%
7,CCCCCCC(O)CCOC(C)=O (stereo not given),-0.581% [at 200 µM]
8,CC1=CCC2C(C1)C2(C)C (stereo not given),-0.186%
9,Cc1cc(O)ccc1N,0.598%
10,CCCCCCCCOc1ccc(C(=O)O)cc1,2.23%
11,O=c1c2ccccc2nnn1CCl,-0.477%
12,C/C=C(\C)C(=O)OCC/C=C\CC,-0.132%
13,CCC(C=O)CC,-0.093%
14,FC(F)(F)c1ccc(Cl)cc1Cl,3.04%
15,CCOC(=O)Cn1cccc1-c1nc(-c2ccc(OC)cc2)c(-c2ccc(OC)cc2)s1,1.85% [at 35.3 µM]
16,Cc1cccc2sc(N)nc12,-0.814%
17,O=C(O)c1cc(N=Nc2ccc([N+](=O)[O-])cc2)ccc1O,1.18%
18,CCNS(=O)(=O)c1ccc(C)cc1,-0.899%
19,Cc1cc(S(=O)(=O)O)ccc1N=Nc1c(O)ccc2ccccc12,1.09%
20,CC1CCc2cc(F)cc3c(=O)c(C(=O)O)cn1c23 (stereo not given),-0.437% [at 35.3 µM]
